Measurements taken from PubChem BioAssay.

Assay: small molecules captured by biotinylated probe aFSTL3 – biochemical, small-molecule microarray, fluorescence 635/667, stem cell growth factor project, primary screen (AID 1064);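 note: measures binding of the biotinylated anti-FSTL3 antibody to printed compounds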
Conditions: higher = more signal

| SMILES | composite z-score |
| --- | --- |
| C[C@]1(C(=O)NCCN2CCOCC2)c2ccccc2C(=O)N(Cc2ccc(OC(F)(F)F)cc2)[C@H]1c1ccc(CO)cc1 | 0.0198 |
| [N-]=[N+]=Nc1ccccc1[C@@H]1OC(c2ccc(OCCCO)cc2)=N[C@]1(CCS(=O)(=O)c1ccccc1)C(=O)NCCN1CCOCC1 | 0.483 |
| CC(C)CN1C(=O)[C@@]2(Cc3ccccc31)c1ccccc1C(=O)N(Cc1ccccc1C(F)(F)F)[C@H]2c1ccc(CO)cc1 | 0.0106 |
| C=CC[C@]1(C(=O)N(C)C)N=C(c2ccc(OCCCO)cc2)O[C@H]1c1ccccc1N=[N+]=[N-] | 0.396 |
| COc1cc2c(cc1OC)CN(C(=O)[C@H]1[C@@H]3C(=O)O[C@@H](c4ccccc4)[C@@H](c4ccccc4)N3[C@@H](c3ccc(OCCO)cc3)[C@]13C(=O)Nc1ccc(C#CC4(O)CCCCCC4)cc13)CC2 | 1.18 |
| COCCCNC(=O)[C@@H]1c2ccccc2C(=O)N(Cc2ccccc2C(F)(F)F)[C@H]1c1ccc(CO)cc1 | 0.6 |
| C=CC[C@]12N=C(c3ccc(OCCCO)cc3)O[C@H]1c1ccccc1N(C)C2=O | 1.21 |
| CCCC[C@@H]1C[C@H]1[C@@H](NC(=O)c1cccnc1)c1ccc(-c2ccccc2)cc1 | 0.684 |
| C[C@@H]1ON(c2ccc(C(=O)OC(C)(C)C)cc2)[C@H](c2ccc(Br)cc2)[C@H]1C(=O)N1C(=O)OC[C@H]1Cc1ccccc1 | -0.312 |
| CC(C)CCC[C@@H](C)[C@H]1CC[C@@]2(C)C3=C(CC[C@]12C)[C@@]1(C)CC[C@H](OC(=O)c2ccc(Br)cc2)C(C)(C)C1CC3 (stereo partly specified) | -0.571 |
| COc1cc2c(cc1O)C(C)N(Cc1cc3c(cc1Br)OCO3)CC2 (stereo unspecified) | 0.731 |
| COc1c(C)cc(-c2cc3c(c(Cc4ccccc4)n2)[Si](C(C)C)(C(C)C)OC3)cc1C | -0.148 |
| CN(C)CCCN1C(=O)[C@@]2(c3ccc([N+](=O)[O-])cc3)CC(=O)N(CC34CC5CC(CC(C5)C3)C4)[C@@H]2c2ccc(CO)cc21 | -0.106 |
| CO[C@H]1O[C@H](CO)[C@@H](OC(=O)Nc2ccc(C(F)(F)F)cc2)[C@H](OC(=O)Nc2ccc3c(c2)OCO3)[C@H]1OC(=O)Nc1ccc2c(c1)OCO2 | 0.303 |
| NC(=O)NCC#Cc1ccc2c(c1)[C@]1(C(=O)N2)[C@H](C(=O)Nc2nc3ccccc3s2)[C@H]2C(=O)O[C@H](c3ccccc3)[C@H](c3ccccc3)N2[C@@H]1c1ccc(O)cc1 | 0.187 |
| COCCOC(=O)N1C(=O)[C@@]2(c3cc(C#CC4(O)CCCCCC4)ccc31)[C@H](C(=O)N1CCCCCCC1)[C@H]1C(=O)O[C@H](c3ccccc3)[C@H](c3ccccc3)N1[C@@H]2c1ccc(OCCO)cc1 | 3.43 |
| COC(=O)[C@@]1(Cc2ccccc2)[C@H]2c3cc(C(=O)N4CCCC4)[nH]c3C[C@H]2CN1C(=O)c1ccccc1 | 0.718 |
| CCOC(=O)[C@H]1C/C=C/C[C@H](C(=O)OCC)C(=O)O[C@H]2[C@@H](OC)O[C@H](CO)[C@@H](OC(=O)CCc3ccccc3)[C@@H]2OC1=O | -0.146 |
| Cc1ccc(F)cc1S(=O)(=O)N[C@@H]1CCN(Cc2ccc(OC(C)C)cc2)C1 | -0.0929 |
| COCCOC(=O)N1C(=O)[C@@]2(c3cc(C#CC4=CCCCC4)ccc31)[C@H](C(=O)N1CCN(c3ncccn3)CC1)[C@H]1C(=O)O[C@H](c3ccccc3)[C@H](c3ccccc3)N1[C@@H]2c1ccc(O)cc1 | -0.0505 |
| COC(=O)C1(Cc2ccccc2)C=C2C(=C(C(C)C)C(=O)C2C)CN1 (stereo unspecified) | 1.63 |
| O=C1O[C@H](c2ccccc2)[C@H](c2ccccc2)N2[C@H]1[C@@H](C(=O)O)[C@]1(C(=O)Nc3ccccc31)[C@H]2c1ccc(O)cc1 | 1.17 |
| COc1ccc(NC(=O)O[C@H]2[C@H](OC(=O)Nc3ccc4c(c3)OCO4)[C@@H](OC(=O)Nc3ccc4c(c3)OCO4)[C@@H](OC)O[C@@H]2CO)cc1 | 0.157 |
| COc1c(C)cc(-c2cc3c(c(-c4ccccc4)n2)[Si](C(C)C)(C(C)C)OC3)cc1C | -0.0563 |
| C[C@@H](OCc1ccccc1)C1NC(=O)[C@@]23C(=O)N[C@@H](Cc4ccccc4)C2[C@H](C)[C@@]2(C)O[C@H]2C3/C=C/C/C=C\CNC(=O)CNC1=O (stereo partly specified) | -0.231 |
| COc1ccc([Si](C)(C)[C@@H]2[C@@H](CC(=O)N3CCC[C@H]3CO)O[C@]3(C(=O)N(Cc4ccc(N5C(=O)c6cccc7cccc5c67)cc4)c4ccccc43)[C@H]2C)cc1 | -0.629 |
